From PubChem BioAssay AID1285 (Columbia University Molecular Screening Center, 2008)
Screen size: about 190,000 compounds; about 1,600 (0.84%) were called active.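 How the source made its calls: active means inhibition above a set limit, derived from the sample mean plus 3 SD (cut at about 45% in these data); inconclusive means one replicate passes the limit while the other fails; inactive means the rest.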 Only a selection was taken, and actives are over-represented in it overall.

test: inhibitors of APP translation via 5'UTR reporter, primary screen, APP 5'UTR luciferase, SH-SY5Y cells (AID 1285); settings: SH-SY5Y APP 5'UTR-luciferase reporter, luminescence; at 2 µM; stronger effect = higher value

Row | Compound | inhibition
1 | COc1ccccc1OCCC(=O)OCC(=O)NC(=O)NC(C)(C)C | -5.5% (inactive)
2 | CC(C)N(C(=O)CSc1nc(COc2ccccc2)nc2ccccc12)C(C)C | 48.3% (active)
3 | CCOC(=O)CN/C=C(\C#N)c1ccc(F)cc1 | -29.3% (inactive)
4 | COc1ccc(CC(=O)N/N=C(\C)c2ccccn2)cc1 | 23.4% (inactive)
5 | CC(=O)Nc1nc(N(C)C)nc(N(C)C)n1 | 4.4% (inactive)
6 | COc1cccc(/C=N/Nc2cc(C)nc(-c3ccccc3O)n2)c1O | 67.5% (active)
7 | Cc1cc(/C=N/NC(N)=O)c(C)n1C1CCCCC1 | -4.6% (inactive)
8 | Cc1[nH]c2ccccc2c1C(=O)COC(=O)C(C)C | -8.5% (inactive)
9 | CC(=O)N1c2ccccc2N(Cc2ccc([N+](=O)[O-])cc2)C(=O)C1(C)C | -12.9% (inactive)
10 | Cc1c(/C=N\NC(=O)c2cc3ccccc3o2)c2ccccc2n1C | 78% (active)
11 | Cc1cccc(-n2c(C)cc(/C=N\NC(=O)c3cccs3)c2C)c1 | -62.9% (inactive)
12 | O=c1c([N+](=O)[O-])cccn1Cc1ccc(F)cc1Cl | -2.2% (inactive)
13 | C=CCn1c(SCC(=O)NCc2ccccc2)nnc1-c1cc(Br)ccc1O | 55.6% (active)
14 | COc1ccc(Cc2nnc(N/N=C/c3ccccc3O)[nH]c2=O)cc1OC | 85.9% (active)
15 | CCOC(=O)C1=C(C)Nc2nc3ccccc3n2C1c1cccs1 (stereo not drawn) | 6.6% (inactive)
16 | CCN(CC)C(=O)CS(=O)CC(=O)Nc1cc(OCCOC)c(Cl)cc1Cl (stereo not drawn) | -14% (inactive)
17 | CCCCCCCCCCOC(=O)C[N+](C)(C)CC1CCCCC1O (stereo not drawn) | -4.7% (inactive)
18 | CSCC[C@H](NC(=O)NC1CCCC1)C(=O)O | 20.9% (inactive)
19 | C/C=C/c1ccc(OCC(O)CN2CCCCCCC2)c(OC)c1 (stereo not drawn) | -39% (inactive)
20 | CCOC(=O)N1CCN(C(=O)CSc2ccc(Cl)cc2)CC1 | 5% (inactive)
21 | COc1cc(OC)cc(C(=O)OCC(=O)Nc2sccc2C(N)=O)c1 | 11.2% (inactive)
22 | O=c1c2c(nc3cc(-c4cccc(Cl)c4)[nH]n13)CCCC2 | -158% (inactive)
23 | C/C(=N\NC(=O)c1ccc(CSc2nc(C)cc(C)n2)cc1)C1CCCCC1 | -23.6% (inactive)
24 | CCN(CC)c1ccc(NC(=O)c2ccc(Cl)nc2)cc1 | 66.1% (active)
25 | O=C(CN1CCCCC1)Nc1ccccc1Cl | 17.7% (inactive)

Row | Compound | inhibition
26 | COc1cccc(OCCOc2cccc(/C=N/n3cnnc3)c2)c1 | -90.8% (inactive)
27 | Cc1c(Cl)c([N+](=O)[O-])nn1Cc1ccc(C(=O)N/N=C\c2cc(Cl)ccc2O)o1 | 68.5% (active)
28 | CCCc1nc(SCC(=O)Nc2ccc(S(=O)(=O)N(C)C)cc2)c2ccccc2n1 | -11.7% (inactive)
29 | CCOc1ccc(N2CC(C(=O)NCCN3C(=O)S/C(=C\c4cccnc4)C3=O)CC2=O)cc1 (stereo not drawn) | -6% (inactive)
30 | CC(C)(C)NC(=O)C(=O)NCc1ccncc1 | -1.4% (inactive)
31 | C=CCn1c(SCC(=O)Nc2nc3ccccc3s2)nnc1-c1ccccc1O | 0.7% (inactive)
32 | CN1CCC(OC(=O)COc2ccc(Cl)cc2Cl)CC1 | -5.1% (inactive)
33 | O=C(Nc1ccccc1Cl)/C(Cl)=C(\Cl)S(=O)c1ccccc1 (stereo not drawn) | 93.8% (active)
34 | Cc1ccc(-c2nn(-c3ccccc3)cc2/C=N/NC(=O)c2ccc3c(c2)OCO3)cc1 | 4.8% (inactive)
35 | CC(=O)Nc1ccc(S(=O)(=O)N2CCSCC2)cc1 | 11.7% (inactive)
36 | CCN(Cc1ccccc1)S(=O)(=O)c1cc(C(=O)O)ccc1OC | -51.9% (inactive)
37 | CCn1c2ccccc2c2cc(CC(N)=O)ccc21 | 15% (inactive)
38 | CNC(=S)NNC(=O)c1cccn(Cc2ccccc2)c1=O | 4.8% (inactive)
39 | CC(C)(C)NC(=O)NC(=O)COC(=O)C1(C)CC1(Cl)Cl (stereo not drawn) | 12.7% (inactive)
40 | COc1ccc(/C=N/Nc2nc3ccccc3c(=O)[nH]2)cc1 | -92.9% (inactive)
41 | CCOC(=O)c1cnc(-n2nc(C)cc2C)nc1Nc1cccc(C(C)=O)c1 | -11.9% (inactive)
42 | C=CCN1C2CCCC1CC(NC(=S)Nc1cccc(OC)c1)C2 (stereo not drawn) | -2.4% (inactive)
43 | CC(=O)Nc1ccc(OCC(=O)NCc2ccc(C)cc2)cc1 | -8.4% (inactive)
44 | COc1ccc(-n2nnnc2-c2nc3ccccc3s2)cc1 | -237% (inactive)
45 | Nc1nonc1-c1nc2ccccc2n1CCC(=O)O | -2% (inactive)
46 | Cc1ccc(C(=O)NC(C)c2ccccc2)cc1Br (stereo not drawn) | 25.6% (inactive)
47 | CN1CCN(C(=O)CCc2nc(-c3ccc(Cl)cc3)no2)CC1 | 9.1% (inactive)
48 | COCc1c(C(=O)N/N=C/C2CC=CCC2)nnn1-c1nonc1N (stereo not drawn) | 6.9% (inactive)
49 | CC(=O)Nc1ccc(Nc2c3ccccc3nc3ccccc23)cc1 | 92.3% (active)
50 | Cc1c(Cl)c([N+](=O)[O-])nn1CCCC(=O)Nc1cc(Cl)ccc1Cl | -6.1% (inactive)

Row | Compound | inhibition
51 | CCCOc1ccccc1C1CC(=O)Nc2cc3c(cc21)OCO3 (stereo not drawn) | 92.3% (active)
52 | COc1cccc(CNCCc2c[nH]c3ccccc23)c1OCc1ccccc1F | -3.5% (inactive)
53 | COc1ccc(C(=O)C[n+]2ccc(N)c(C)c2C)cc1 | 6.8% (inactive)
54 | Cc1cc(-c2n[nH]c(=S)n2/N=C/C(Br)=C/c2ccccc2)n[nH]1 | 83.5% (active)
55 | CCOC(=O)c1ccc(N2C(=O)CC(N3CCN(C(=O)c4ccccc4)CC3)C2=O)cc1 (stereo not drawn) | -5.3% (inactive)
56 | CCOc1ccccc1NC(=O)CCc1ccc(C)o1 | 9.7% (inactive)
57 | O=C(COC(=O)c1cc(-c2cccs2)nn1-c1ccccc1)Nc1cc([N+](=O)[O-])ccc1Cl | -13.5% (inactive)
58 | C=CCc1ccc(OCC(O)CN2CCN(Cc3ccccc3)CC2)c(OC)c1 (stereo not drawn) | -8.6% (inactive)
59 | COc1cccc(CC(=O)N2CCCC(CCC(=O)N3CCN(c4ccccn4)CC3)C2)c1 (stereo not drawn) | -8.5% (inactive)
60 | CSc1ccc(C(=O)C2CCCN(C(=O)c3ccc(C)nc3)C2)cc1 (stereo not drawn) | -16.6% (inactive)
61 | COc1cc(OC)cc(C(=O)N[C@H](C(=O)Nc2nc3ccccc3[nH]2)C(C)C)c1 | 94.9% (active)
62 | Cc1ccc(OCC(=O)N/N=C\c2ccco2)c(C)c1 | -0.4% (inactive)
63 | Cc1cccc(N2C(=O)SC(SC(=Nc3ccccc3)Nc3ccccc3)C2=O)c1 (stereo not drawn) | -14.2% (inactive)
64 | O=C(NC(=S)Nc1ccc2oc(=O)ccc2c1)c1ccc(-c2cccc(Cl)c2Cl)o1 | 2.2% (inactive)
65 | N=c1c2c(-c3ccccc3)c(-c3ccccc3)oc2ncn1Cc1ccco1 | -10.8% (inactive)
66 | COCCNC(=O)c1ccc(-n2c(SCc3cccnc3)nc3ccccc3c2=O)cc1 | -4.3% (inactive)
67 | CCOc1ccc(Br)cc1S(=O)(=O)Nc1cccc(S(=O)(=O)N(CC)CC)c1 | -7% (inactive)
68 | COC(=O)CSc1nc(C2CC2)nc2ccccc12 | -12.5% (inactive)
69 | Cc1cc(N/N=C/c2ccccc2F)c2ccccc2n1 | -7.2% (inactive)
70 | O=c1[nH]n(-c2cccc(Cl)c2)c2ncccc12 | -4.8% (inactive)
71 | Cc1nn(C)c(C)c1S(=O)(=O)N1CCC(CO)(Cc2ccc(Cl)cc2)CC1 | 26.8% (inactive)
72 | Cc1ccc(NC(=O)c2ccc(Oc3ncccn3)cc2)cc1 | -39.8% (inactive)
73 | C=CS(=O)c1sc(Cl)c(N2CCOCC2)c1[N+](=O)[O-] (stereo not drawn) | 83.2% (active)
74 | O=C(O)c1ccc(N/N=C/c2cn(-c3ccccc3)nc2-c2cccs2)cc1 | -140% (inactive)
75 | Cc1ccc(/C=N/NC(=O)C2=NNC(c3ccccc3)(c3ccccc3)C2)c(O)c1 | 73% (active)

Row | Compound | inhibition
76 | O=c1cc(-c2ccccc2)[nH]c2cc(F)ccc12 | 89.6% (active)
77 | COc1ccc(C(=O)NN(C)c2nc(-c3ccccc3)cc(C)c2S(C)(=O)=O)cc1 | -3.3% (inactive)
78 | C/C(=N\N)c1c(-c2ccccc2)c2cc(Br)ccc2[nH]c1=O | -3.6% (inactive)
79 | CCOC(=O)c1c(C)[nH]c2c1-c1ccccc1C(=O)C2=O | 95.9% (active)
80 | COc1cccc(/C=N\NC(=O)C2=NNC(=O)C2C)c1O (stereo not drawn) | -73.4% (inactive)
81 | CCN(CC)C(=O)N(CC)Cc1ccccc1 | -8.7% (inactive)
82 | CCOc1cc(C(=O)N2CCc3cc(OC)c(OC)cc3C2)ccc1OC(F)F | 94.6% (active)
83 | Cc1ccc(CC2S/C(=C(/C#N)C(=O)N3CCOCC3)N(c3ccccc3)C2=O)cc1 (stereo not drawn) | -2.7% (inactive)
84 | CN(C)c1ccc(Nc2c3c4c(cccc4n(C)c2=O)C(=O)c2ccccc2-3)cc1 | 55.2% (active)
85 | CCOc1ccc(-n2c(O)c(/C=N/Nc3nnc(C)c(=O)[nH]3)c3ccccc3c2=O)cc1 | -5.3% (inactive)
86 | O=C(CNC(c1ccccc1)c1ccccc1)Nc1ccc(F)cc1 | -7.4% (inactive)
87 | COc1ccc(F)cc1S(=O)(=O)Nc1ccc2c(c1)OCO2 | -19.9% (inactive)
88 | Clc1ccc(CN2CCN(/N=C/c3cccnc3)CC2)cc1 | -6.8% (inactive)
89 | COc1ccc(NC(=S)Nc2ccccc2Cl)cn1 | -6.6% (inactive)
90 | COc1ccc(Br)cc1/C=N/NC(=O)c1cccc(S(=O)(=O)N2CCOCC2)c1 | -16.1% (inactive)
91 | O=C(Nc1ccccc1)c1ccc2c(c1)OCO2 | 58.8% (active)
92 | Cc1ccccc1C1CC(c2cccs2)=NN1S(C)(=O)=O (stereo not drawn) | 17.8% (inactive)
93 | COC(=O)/C=C\C(=O)Nc1cccc([N+](=O)[O-])c1 | 65% (active)
94 | C=CCn1c(SCc2ccc(Cl)c(Cl)c2)nnc1C(CO)NC(=O)c1ccc(OC)cc1 (stereo not drawn) | -13.3% (inactive)
95 | O=C(CCN1C(=O)c2ccccc2C1=O)NNC(=O)c1ccc(Cl)cc1Cl | -9.9% (inactive)
96 | COc1cccc2c1OCC(CN1CCN(C3CCCCC3)C(CCO)C1)=C2 (stereo not drawn) | 10.6% (inactive)
97 | Cc1cc(C2=NNC(=Nc3ccc(S(=O)(=O)N4CCOCC4)cc3)SC2)c(C)n1CC1CCCO1 (stereo not drawn) | -30.6% (inactive)
98 | COc1ccc(N2CCN(C(=O)c3ccc4c(Cl)c5c(nc4c3)CCCC5)CC2)cc1 | -5.5% (inactive)
